In the library only some 2.4% were active in any assay of this set; here they are far more common.
D2 PAM-1: potentiates the human D2 dopamine receptor allosterically | 0.23% of 360,000 active | AID 624464 | potentiation, % (no concentration beside the values) | DiscoveRx D2 beta-arrestin cells, luminescence, 90 min; 100% = 57 uM dopamine signal | P14416; in the data active = potentiation above about 50%; inconclusive = mostly about 30% to 49%
Target sequence (P14416 whole entry, looked up): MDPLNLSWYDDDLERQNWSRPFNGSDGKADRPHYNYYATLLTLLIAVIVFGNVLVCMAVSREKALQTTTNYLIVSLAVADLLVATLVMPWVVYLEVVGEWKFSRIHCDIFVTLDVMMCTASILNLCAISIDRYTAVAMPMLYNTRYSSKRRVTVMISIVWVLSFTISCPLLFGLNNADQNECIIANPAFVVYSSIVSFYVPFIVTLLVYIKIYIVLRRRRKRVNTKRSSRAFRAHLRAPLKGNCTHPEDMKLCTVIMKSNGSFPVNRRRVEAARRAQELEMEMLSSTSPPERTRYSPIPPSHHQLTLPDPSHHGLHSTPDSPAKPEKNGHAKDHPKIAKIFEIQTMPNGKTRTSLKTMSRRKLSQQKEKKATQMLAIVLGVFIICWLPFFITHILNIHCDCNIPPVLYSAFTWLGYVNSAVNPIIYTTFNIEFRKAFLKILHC
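PathHunter beta-arrestin assay in DiscoveRx D2 cells. Compounds were added with an EC20 of dopamine (50 nM final) for 90 min at 37 deg C. Luminescence was read 1 h after detection reagent, with 57 uM dopamine as the EC100 control.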
D2 PAM-2: positive allosteric modulators of human D2 dopamine receptor; P14416; HEK293 T-REx D2, calcium flux, EC20 dopamine potentiation; potentiation, % at 10 µM; 0.34% of 340,000 active; AID 485347;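 active = potentiation over 3 SD above the plate norm, cut at about 30% in these data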; also: 0% is about no effect
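Cells plated with tetracycline inducer and held overnight at 30 C; calcium dye loaded 30–90 min at room temperature; baseline taken, compound added and read 180 s; EC20 dopamine then added and read 180 s.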
D2 antagonist: antagonizes the human D2 dopamine receptor; P14416; HEK293 TREx D2 cells, calcium flux, dopamine EC80; inhibition, % at 10 µM; 2% of 340,000 active; AID 485344; in the data active = inhibition above about 30%; inactive = below that, where a call was filed; also: 0% is about no effect
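Cells plated overnight at 30 C with tetracycline; no-wash calcium dye, 30–90 min RT; 10 s baseline; compound pinned; 180 s read; EC80 dopamine added; another 180 s read.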
D2 ag-1: activates the human D2 dopamine receptor. P14416. activation, % (no concentration beside the values). DiscoveRx PathHunter D2 beta-arrestin, luminescence, 90 min; 100% = 57 uM dopamine signal. 0.084% of 360,000 active; in the data active = activation above about 40%; inconclusive = between about 15% and that limit
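Agonist mode: compounds alone added to overnight-plated D2 PathHunter cells for 90 min at 37 C, with 57 uM final dopamine (EC100) defining full response. Beta-arrestin recruitment detected by chemiluminescent reagent, read after 1 h at ambient temperature.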
D2 ag-2: agonists of human D2 dopamine receptor. P14416. HEK293 T-REx D2 cells, calcium flux agonist mode. activation, % at 2 µM. 0.53% of 340,000 active;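 active = activation over 3 SD above normal in the single-dose calcium agonist read, cut at about 30% in these data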; also: 0% is about no effect
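Tetracycline-induced HEK293 Trex cells with D2 receptor force-coupled to calcium signaling, plated overnight at 30 C and loaded with no-wash calcium dye. Calcium flux read kinetically for 180 s after compound addition; responses flag agonists.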
Starred values were filed as active, the others as inactive.

O=C(NC1CC1)C1=C[C@@H](c2ccc(Br)cc2)C[C@@H](OCc2ccc(CO)cc2)O1 was read as D2 PAM-1 -7.3, D2 PAM-2 14.8, D2 antagonist -15.9, D2 ag-1 -5.6 and D2 ag-2 0.0.
N#CCCSc1ncnc2c1oc1ccccc12 was read as D2 PAM-1 -16.4, D2 PAM-2 5.2, D2 antagonist 36.2*, D2 ag-1 -1.7 and D2 ag-2 0.4.
CCOC(=O)c1c(NC(=O)CC(C)C)sc(C(C)=O)c1C was read as D2 PAM-1 7.3, D2 PAM-2 36.8*, D2 antagonist 6.6, D2 ag-1 -2.4 and D2 ag-2 1.1.
Screening COc1ccc(CCNC(=O)CSc2ccc3nnc(CCNC(=O)c4ccc(C)cc4)n3n2)cc1OC returned D2 PAM-1 -4.0 and D2 ag-1 -2.1.
Screening C=CCc1cc(Cl)ccc1OCCOCCNCCOC returned D2 PAM-1 -15.7, D2 PAM-2 -20.1, D2 antagonist 4.0, D2 ag-1 -3.4 and D2 ag-2 0.8.
Screening Cc1cc(N2CCN(C(c3ccccc3)c3ccc(Cl)cc3)CC2)n2ncnc2n1 (configuration not stated) returned D2 PAM-1 -3.8, D2 PAM-2 8.4, D2 antagonist 30.7*, D2 ag-1 -4.3 and D2 ag-2 -0.5.
Screening COc1ccc2[nH]c3c(c2c1)CCn1c-3nc2sc(C(=O)Nc3ccccc3)c(C)c2c1=O returned D2 PAM-2 8.6, D2 antagonist 39.2* and D2 ag-2 0.4.
Screening CSCCC(NC(=O)c1ccccc1)C(=O)NCc1ccc(S(N)(=O)=O)cc1 (configuration not stated) returned D2 PAM-1 -0.4, D2 PAM-2 -8.2, D2 antagonist 31.4*, D2 ag-1 1.9 and D2 ag-2 1.3.
Screening COC(=O)c1sc(=S)n(-c2ccccc2OC)c1N returned D2 PAM-1 -1.9, D2 PAM-2 31.3*, D2 antagonist 0.3, D2 ag-1 -0.8 and D2 ag-2 -0.4.
For CCCCC1(C)OC(=O)C(=Cc2ccc(-c3ccc(Cl)c(C(=O)O)c3)o2)C(=O)O1 (configuration not stated) the results were D2 PAM-1 7.5, D2 PAM-2 -3.3, D2 antagonist 41.9*, D2 ag-1 -0.3 and D2 ag-2 -1.9.
`Fc1ccccc1N1CCN(c2ncnc3c2nc2n3CCCCC2)CC1` gave D2 PAM-2 6.2 and D2 ag-2 -0.8.
Screening CC(C)[C@H](CO)Nc1nc(Nc2ccc(Cl)c(C(=O)O)c2)c2ncn(C(C)C)c2n1 returned D2 PAM-1 -4.9, D2 PAM-2 -4.0, D2 antagonist 38.8*, D2 ag-1 -1.9 and D2 ag-2 0.0.
Screening C=CCc1cccc(/C=N/NC(=O)C(C)Nc2cccc(C)c2)c1O (configuration not stated) returned D2 PAM-1 -11.7, D2 PAM-2 -8.7, D2 antagonist 31.0*, D2 ag-1 -4.2 and D2 ag-2 0.0.
For Cc1ccccc1OCC(=O)Nc1ccc(N2CCN(C(=O)c3ccco3)CC2)cc1 the results were D2 PAM-1 -0.5, D2 PAM-2 -12.5, D2 antagonist -6.2, D2 ag-1 0.3 and D2 ag-2 0.7.
For COc1ccccc1C(=O)Oc1cc(N)n(S(=O)(=O)c2ccc(C)cc2)n1 the results were D2 PAM-1 -7.0, D2 PAM-2 -2.9, D2 antagonist -11.2, D2 ag-1 -2.7 and D2 ag-2 0.3.
For CC1CC(C)(C)NC(=S)N1CC(=O)N1CCN(Cc2ccccc2)CC1 (configuration not stated) the results were D2 PAM-1 -2.1, D2 PAM-2 -0.2, D2 antagonist -5.6, D2 ag-1 -0.3 and D2 ag-2 -0.3.
`CC(=O)N1CCN(C(=O)CCc2nc3ccccc3c(=O)[nH]2)CC1` gave D2 PAM-1 -9.3 and D2 ag-1 -2.7.
Screening CCOc1ccc(CNCCN2CCCC2)cc1 returned D2 PAM-1 -14.4, D2 PAM-2 -18.7, D2 antagonist 74.1*, D2 ag-1 -3.9 and D2 ag-2 0.6.
For O=C(CSc1ncnc2c1nnn2-c1ccc(F)cc1)NCC1CCCO1 (configuration not stated) the results were D2 PAM-1 -7.2, D2 PAM-2 6.6, D2 antagonist 0.6, D2 ag-1 -2.9 and D2 ag-2 0.2.
Screening COC(=O)C1=C(C)NC(=O)NC1c1ccc2c(c1)OCO2 (configuration not stated) returned D2 PAM-1 8.2, D2 PAM-2 -5.1, D2 antagonist 8.3, D2 ag-1 -2.2 and D2 ag-2 0.2.
`COc1ccc(CN(C)c2ccc(-c3nc(-c4ccc(OC)c(OC)c4)no3)cc2[N+](=O)[O-])cc1` gave D2 PAM-2 4.7 and D2 ag-2 5.7.
For CCCN(CCC)C(=O)Cc1ccc(F)cc1 the results were D2 PAM-1 -1.9, D2 PAM-2 0.3, D2 antagonist 18.4, D2 ag-1 -3.5 and D2 ag-2 -0.4.
Screening CN(C)c1ccc(CNn2cnnc2SCc2ccc(F)cc2)cc1 returned D2 PAM-1 -2.2, D2 PAM-2 37.6*, D2 antagonist -3.0, D2 ag-1 1.4 and D2 ag-2 -1.3.
Screening CN1/C(=C/C=N/NC(=O)c2ccc([N+](=O)[O-])cc2)C(C)(C)c2ccccc21 returned D2 PAM-1 -6.6, D2 PAM-2 -17.3, D2 antagonist 36.7*, D2 ag-1 0.6 and D2 ag-2 0.4.
`CCS(=O)(=O)c1ccc2oc(SCC(=O)NCCC3=CCCCC3)nc2c1` gave D2 PAM-1 -3.2, D2 PAM-2 -0.8, D2 antagonist 67.5*, D2 ag-1 -1.0 and D2 ag-2 -1.4.
C=CCN1C(=O)/C(=C\c2ccc(C)cc2)N=C1SCC(=O)NCCC was read as D2 PAM-1 -14.6, D2 PAM-2 4.6, D2 antagonist 9.0, D2 ag-1 -0.7 and D2 ag-2 0.3.
For Brc1cccc(CN2CCCCCC2)c1 the results were D2 PAM-1 -4.1, D2 PAM-2 -12.3, D2 antagonist -2.2, D2 ag-1 -3.1 and D2 ag-2 -0.8.
Cc1cc(C)n(C(=O)c2ccc(NC(=O)CC(C)C)cc2)n1 was read as D2 PAM-1 -11.8, D2 PAM-2 -11.1, D2 antagonist 32.9*, D2 ag-1 -0.7 and D2 ag-2 0.4.
For CCOc1ccc(NC(=O)CN2CCN(c3ccc(F)cc3)CC2)cc1S(=O)(=O)N1CCCC1 the results were D2 PAM-1 -45.3 and D2 ag-1 -3.0.
Screening COCC1CCN(C(=O)c2cc(COc3ccc(OC)c4ccccc34)on2)C1 (configuration not stated) returned D2 PAM-1 23.5 and D2 ag-1 2.2.
CCc1cccc(NC(=O)CC2Oc3ccc(C)cc3NC2=O)c1 (configuration not stated) was read as D2 PAM-2 -1.6 and D2 ag-2 -0.6.
`Cc1cccc(NC(=S)NCC(c2ccccc2)N(C)C)c1` (configuration not stated) gave D2 PAM-1 -12.2, D2 antagonist 38.4*, D2 ag-1 -1.1 and D2 ag-2 -0.4.
Screening Cc1ccc(S(=O)(=O)Nc2ccc3c(c2)c(C(=O)OC(C)C)c(C)n3S(=O)(=O)c2ccc(C)cc2)cc1 returned D2 ag-2 1.1.
